From PubChem BioAssay (NCI)
The panel holds about 83,000 compounds, 20% with a hit somewhere; the sample as a whole holds those more often.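 96-well plates, one dose, 48 hours. Percent growth reported; active if below 10.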 Unmarked numbers belong to inactive results. The source made the active and inactive calls.

How the values were obtained:
Experiment in all cases: NCI-60 one-dose screen, 48 h (100 = growth as untreated, 0 = no growth, -100 = all killed)
Settings in all cases: 10 µM unless noted
SR leukemia = system: SR leukemia
RPMI-8226 leukemia = system: RPMI-8226 leukemia
OVCAR-8 ovarian = system: OVCAR-8 ovarian
OVCAR-5 ovarian = system: OVCAR-5 ovarian
OVCAR-4 ovarian = system: OVCAR-4 ovarian
SK-OV-3 ovarian = system: SK-OV-3 ovarian
IGROV1 ovarian = system: IGROV1 ovarian
OVCAR-3 ovarian = system: OVCAR-3 ovarian
NCI/ADR-RES ovarian = system: NCI/ADR-RES ovarian
T-47D breast = system: T-47D breast
BT-549 breast = system: BT-549 breast
MDA-MB-435 melanoma = system: MDA-MB-435 melanoma
SW-620 colon = system: SW-620 colon
MCF7 breast = system: MCF7 breast
HCT-116 colon = system: HCT-116 colon
HCC-2998 colon = system: HCC-2998 colon
KM12 colon = system: KM12 colon
MDA-MB-468 breast = system: MDA-MB-468 breast

SMILES | growth (SR leukemia) | growth (RPMI-8226 leukemia) | growth (OVCAR-8 ovarian) | growth (OVCAR-5 ovarian) | growth (OVCAR-4 ovarian) | growth (SK-OV-3 ovarian) | growth (IGROV1 ovarian) | growth (OVCAR-3 ovarian) | growth (NCI/ADR-RES ovarian) | growth (T-47D breast) | growth (BT-549 breast) | growth (MDA-MB-435 melanoma) | growth (SW-620 colon) | growth (MCF7 breast) | growth (HCT-116 colon) | growth (HCC-2998 colon) | growth (KM12 colon) | growth (MDA-MB-468 breast)
CCN1C(=O)N(CC)C2NNC(Sc3c(C(=O)O)c4ccccc4n(C4CCCC4)c3=O)=NC21 (centres undefined) | 22.4% | 24.8% | 4.93% (active) | 38.4% | 61.8% | 32.8% | 29.6% | -32.5% (active) | 25.1% | 61.4% | 6.1% (active) | -29.3% (active) | 30.6% | 16.6% | 4.07% (active) | 26.4% | 3.71% (active) | 58.1%
O=C(COc1ccc(NC(=O)Nc2ccc(Cl)c(Cl)c2)cc1)N=Nc1c(O)[nH]c2ccc(Br)cc12 | 3.18% (active) | 3.61% (active) | -59.9% (active) | -44.5% (active) | -27% (active) | -43.3% (active) | -51% (active) | -76.4% (active) | 82.4% | -26.4% (active) | -71.5% (active) | -51.3% (active) | -21.2% (active) | -1.82% (active) | -60.6% (active) | -67.3% (active) | -87.2% (active) | -75% (active)
CC(=O)/C=C/c1cccc2c1C(=O)NC(C)(c1cc3cc(Br)ccc3oc1=O)N2 (centres undefined) | -0.625% (active) | 2.71% (active) | 24.9% | 30.8% | 27.2% | 52.6% | 25.3% | 28.1% | 32.9% | 32% | -8.15% (active) | 42.3% | 32.3% | 13.4% | 15.1% | 23.3% | 25.3% | -6.53% (active)
COc1ccc(C2(SCCNCc3cc(N(C)C)ccn3)c3ccccc3C=Cc3ccccc32)cc1 | -28.5% (active) | -22.8% (active) | 9.18% (active) | 9.62% (active) | 43.7% | 36.5% | 40.8% | 14.6% | -47.9% (active) | 32.4% | 6.65% (active) | -33% (active) | 4.94% (active) | -5.08% (active) | 3.35% (active) | -30.1% (active) | 13.9% | -46.9% (active)
CC1(C)CC[C@]2(C(=O)Nc3ccc(Br)cc3)CC[C@]3(C)C(=CCC4[C@@]5(C)C[C@@H](O)[C@H](O)[C@@](C)(CO)C5CC[C@]43C)C2C1 (some centres undefined) | -9.66% (active) | -33.5% (active) | 25.6% | -21.8% (active) | 5.44% (active) | 4.34% (active) | 38.2% | -4.06% (active) | 14.7% | -9.58% (active) | -35.4% (active) | 3.33% (active) | 18.8% | 1.85% (active) | -15.8% (active) | -33.4% (active) | -52.9% (active) | -3.95% (active)
CC(C)c1ccc2c(N)c(C(=O)Nc3ccc(C(F)(F)F)cn3)sc2n1 | 41.9% | 37.9% | 63.8% | 89.9% | 32.4% | 83.9% | 81.2% | 83% | 25% | 23.2% | 42.1% | 54.8% |  | 36.9% | 47.3% | 96.1% | 57% | 14.8%
N#Cc1c(-c2ccc(Cl)cc2)nc2n[nH]c(-c3ccc(Cl)cc3)c2c1-c1cccs1 | 25.6% | 17.7% | 66.7% | 75.8% | 42.3% | 54.2% | 62% | 63.5% | 61.1% | 6.48% (active) | 55.4% | 60.5% |  | 44.7% | 35.4% | 69.3% | 42% | 
COc1ccc(/C=C/c2nc3ccccc3nc2Nc2cccc(C)c2)cc1 | 85.8% | 95.7% | 98% | 108% | 91.6% | 95.9% | 82.1% | 104% | 105% | 77.7% | 99.9% | 98.3% | 95.3% | 67.3% | 87.3% |  | 97.2% | 
O=c1[nH]n(C(=S)N/N=C/c2ccccc2Cl)c(=O)c2ccccc12 | -13.8% (active) | -1.71% (active) | 4.91% (active) | 9.48% (active) | 33% | 23.4% | 7.53% (active) | 24% | -9.23% (active) | 12.2% | -57.5% (active) | 22.4% |  | 10.7% | -83.4% (active) | -36.5% (active) | 8.85% (active) | -26.7% (active)
CC(=O)OC[C@@]1(C)C2CC[C@]3(C)C(CC=C4C5CC(C)(C)CC[C@]5(C(=O)Nc5ccc(Br)cc5)CC[C@]43C)[C@@]2(C)C[C@@H](OC(C)=O)[C@@H]1OC(C)=O (some centres undefined) | 32% | 14.5% | 35.9% | 92.8% | 42% | 44% | 57.3% | 45% | 42.5% | 16.5% | 43.7% | 47.8% | 39.9% | 28.2% | 24.6% | 38% | 46.4% | 4.65% (active)
Cc1c(C(=O)NNC(=O)c2ccc(Cl)cc2)nnn1-c1ccc(Br)cc1 | 84.3% | 98.2% | 103% | 95.2% | 96.5% | 90.2% | 105% | 115% | 97.5% | 93% | 96.5% | 100% |  | 84.3% | 89.5% | 105% | 104% | 95.6%
Clc1cccc(Cl)c1/C=C/c1cc(/C=C/c2ccc(Br)cc2)c2ccccc2n1 | 92.4% | 86.6% | 101% | 97.4% | 93.8% | 98.2% | 96.6% | 111% | 95.5% | 81.2% | 91.2% | 99.9% |  | 83.3% | 95.8% | 118% | 102% | 111%
CC1=C(C(=O)OC(C)C)C(c2cccc(O)c2)NC(=S)N1 (centres undefined) | 90.7% | 88.9% | 104% | 104% | 98% | 97.9% | 110% | 120% | 105% | 93.7% | 127% | 104% |  | 90.6% | 102% | 105% | 106% | 92%
Cc1ncsc1-c1ccc(CNC(=O)[C@@H]2C[C@@H](O)CN2C(=O)[C@@H](NC(=O)C2(F)CC2)C(C)(C)C)c(OCCOCCOCCOCCOc2nc(Nc3cc(S(C)(=O)=O)ccc3N[C@@H](c3cccc4c3OC(F)(F)O4)c3ncccc3Cl)nc(N3CCNCC3)n2)c1 | 26.3% | 13.6% | 98.4% | 99% | 91.6% | 111% | 72.2% | 89.1% | 103% | 76.6% | -34.3% (active) | 86.9% |  | 5.45% (active) | 69.5% | 71.2% | 71.2% | -19.8% (active)
NS(=O)(=O)c1ccc(-n2cc(-c3cccc(NC(=O)c4cc(C(F)(F)F)cc(C(F)(F)F)c4)c3)nn2)cc1 | 47.4% | 90% | 40.7% | 70.5% | 85.9% | 68.4% | 63.1% | 78.5% | 81.6% | 60.3% | 98.7% | 87.8% |  | 59.6% | 46.7% | 65.3% | 21.9% | 55.1%
CC1(C)CC[C@]2(C(=O)O)CC[C@]3(C)C(=CCC4[C@@]5(C)C[C@@H](O)[C@@H]6OC(c7ccc(F)cc7)OC[C@@]6(C)C5CC[C@]43C)C2C1 (some centres undefined) | 7.73% (active) | 9.02% (active) | 29.3% | 63.4% | 44% | 85.7% | 43.4% | 24% | 30.2% | 33.3% | 26% | 48.9% | 23.7% | 12.8% | 8.81% (active) | 18.1% | 12.3% | 13.7%
N#Cc1c(-c2ccc(Cl)cc2)nc2n[nH]c(-c3ccc(Cl)cc3)c2c1-c1ccc(C(F)(F)F)cc1 | -21.8% (active) | -2.57% (active) | 16.2% | -41.8% (active) | 2.98% (active) | 3.06% (active) | -15% (active) | -13.9% (active) | -24.5% (active) | -2.6% (active) | -40% (active) | -29.7% (active) |  | -4.6% (active) | -63.3% (active) | -38.9% (active) | -11% (active) | -45% (active)
